Assay outcomes: PubChem, National Center for Advancing Translational Sciences (NCATS)
An excerpt weighted towards active compounds, which were near 2.4% of everything screened.
Cruzain inh noDet: inhibitors of Trypanosoma cruzi cruzain without detergent; P25779; purified cruzain, Z-FR-AMC fluorescence, no detergent; Potency, µM, hits mostly inhibitors; actives 2.3% (n = 200,000); AID 1476; note: nearly all actives have a fitted effect of over 40% in size
Target sequence (P25779 123-467 limits assumed): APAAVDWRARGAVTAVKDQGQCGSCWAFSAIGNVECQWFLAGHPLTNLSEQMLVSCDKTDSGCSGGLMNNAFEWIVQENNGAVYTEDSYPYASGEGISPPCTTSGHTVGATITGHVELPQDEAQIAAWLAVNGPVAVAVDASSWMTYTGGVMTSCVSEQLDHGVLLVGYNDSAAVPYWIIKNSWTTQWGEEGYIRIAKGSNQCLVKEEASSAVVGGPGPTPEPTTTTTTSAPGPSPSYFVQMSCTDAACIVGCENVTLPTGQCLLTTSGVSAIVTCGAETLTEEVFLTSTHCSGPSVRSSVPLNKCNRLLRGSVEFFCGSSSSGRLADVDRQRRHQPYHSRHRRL
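Purified cruzain at 1.5 nM, pre-incubated 15 min with compound at room temperature in 100 mM sodium acetate pH 5.5, 5 mM DTT, 0.00005% Triton X-100. Reaction started with 2 uM Z-FR-AMC; AMC fluorescence increase over 60 s gives rate.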
Cruzain Triton: cruzain (T. cruzi) inhibition with detergent. purified cruzain, Z-FR-AMC fluorescence, 0.01% Triton. P25779. Potency, µM, most hits filed as inhibitors. actives 0.43% (n = 200,000); note: nearly all actives have a fitted effect of over 40% in size
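Enzyme 1.5 nM, Z-FR-AMC 2 uM, NaOAc 100 mM pH 5.5, DTT 5 mM, Triton X-100 0.01%; 15 min RT compound preincubation; kinetic ex360/em450, 60 s delta.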
A number is an active result; . = inactive; ? = inconclusive. Calls come from the whole dose curve; as a rule, active = well fitted curve in the direction sought with a large enough effect; inconclusive = small, poorly fitted or top-dose-only effect, or another doubt; inactive = no such curve, though single readings can be large; an effect the other way counts as inactive or inconclusive.

SMILES | Cruzain inh noDet | Cruzain Triton
O=C(CSc1nccn1Cc1ccc(F)cc1)Nc1ccc2c(c1)OCO2 | . | .
C=CCNc1sc(C(=O)c2ccccc2)c(N)c1C#N | . | .
Cc1onc(-c2ccccc2Cl)c1C(=O)Nc1nnc(-c2ccc(Cl)cc2Cl)s1 | ? | .
Nc1ccc(S(=O)(=O)O)cc1 | . | .
COc1ccc(C(=O)N2CCC3(CCCN(Cc4cc(C(F)(F)F)cc(C(F)(F)F)c4)C3)CC2)cc1 | . | .
COC(=O)CSc1nc(N)c2c3c(sc2n1)CCCC3 | . | .
COc1ccc(-c2nc3ccccc3o2)cc1NC(=O)c1ccc(N2CCC(C)CC2)c([N+](=O)[O-])c1 | . | .
Cc1ccc2[nH]c(-c3ccccc3)cc(=O)c2c1 | . | .
Cc1cc(C)cc(NC(=O)Cn2nnc(-c3nc(-c4ccncc4)no3)c2N)c1 | . | .
COCCn1c(=O)c(-c2ccccc2)nc2cnc(N3CCN(C)CC3)nc21 | ? | .
CN1C(=O)C2(c3ccccc31)N(c1ccc(F)c(Cl)c1)C(=O)CS2(=O)=O (stereo not drawn) | ? | .
CCOC(=O)c1c(NC(=O)C2=C(C)NC(=S)NC2c2ccc(F)cc2F)sc(C)c1C (stereo not drawn) | ? | .
COc1cc(C)c(C(N)=O)c(OC)n1 | . | .
CCCCOC(=O)c1c(C)oc2c1cc(NS(=O)(=O)c1cc(OC)ccc1OC)c1ccccc12 | 13µM | .
CCOC(=O)c1c(NC(=O)C2C3C=CC(CC3)C2C(=O)O)sc(C)c1C (stereo not drawn) | . | .
CCc1ccc(-c2csc3[n+]2CCN3C(C)=O)cc1 | . | 17.8µM
CN(CCC(=O)O)C1=Nc2ccc(Cl)cc2C(c2ccccc2)=[N+]([O-])C1 | . | .
O=C(N=Nc1c(O)[nH]c2ccc(Br)cc12)c1cc(-c2cccc3ccccc23)n[nH]1 | 10µM | .
CCOC(=O)C1CCN(c2nc(-c3ccccc3)nc3c2oc2ccccc23)CC1 | 20µM | .
N#Cc1nc(Cc2cccc3ccccc23)oc1N1CCOCC1 | . | .
COc1ccc(-c2nc(CSc3nncn4c3cc3sccc34)c(C)o2)cc1OC | . | .
COC(=O)c1c(NC(=O)c2c(C)noc2C)sc2c1CCCCCC2 | . | .
CC(C)c1ccc(Nc2sc(C(=O)c3ccccc3)c(N)c2S(=O)(=O)c2ccccc2)cc1 | 4µM | .
Nc1c(-c2nc(-c3ccccc3)no2)nnn1CC(=O)Nc1cccc(F)c1 | 32µM | .
CCc1ccccc1Nc1nn2c(=O)c3ccc(C(=O)NCCC4=CCCCC4)cc3nc2s1 | 25µM | .
SMILES | Cruzain inh noDet | Cruzain Triton
COc1ccccc1N1CCNCC1 | . | .
O=C1CS(=O)(=O)C2(C(=O)N(Cc3ccccc3)c3ccccc32)N1c1ccc(F)c(Cl)c1 (stereo not drawn) | 2µM | .
CC(C)OC(=O)c1c(NC(=O)c2cc3nc(-c4ccccc4)cc(C(F)(F)F)n3n2)sc2c1CCCC2 | . | .
Cc1ccc(C(=O)Nc2ccc3c(c2)N(C)C(=O)c2ccccc2S3)cc1 | . | .
Cc1cccc(NC(=O)N[C@@H]2N=C(c3ccccc3)c3ccccc3N(CC(=O)c3ccccc3C)C2=O)c1 | 32µM | .
O=C(Cn1cc(SCc2cccc(F)c2)c2ccccc21)N1CCCC1 | . | .
CN(C)c1ncc2nc(-c3cc(F)cc(F)c3)c(=O)n(C[C@H]3CCCO3)c2n1 | . | .
CCCC1=NN2C(=N)/C(=C\c3cc(C)n(-c4cc(C)cc(C)c4)c3C)C(=O)N=C2S1 | ? | .
COc1cc(C2C(=O)N(C3CCCCC3)CC(=O)N2C2CCCCC2)ccc1OC(C)C (stereo not drawn) | . | .
Cc1ccc(N2CC(c3nnc(NC(=O)c4ccco4)s3)CC2=O)cc1Cl (stereo not drawn) | . | .
COc1cccc(C2=CC(c3ccccc3F)n3ncc(C(=O)Nc4ccc(F)cc4)c3N2)c1 (stereo not drawn) | . | .
CCN(CC)c1ccc(CNS(=O)(=O)c2cc3c(cc2C)NC(=O)CO3)cc1 | . | .
Nc1ccc(-c2nc3ccc(-c4nc5ccc(N)cc5[nH]4)cc3[nH]2)cc1 | 25µM | 14µM
COc1ccc(S(=O)(=O)c2c(Nc3ccccc3F)sc(C(=O)c3cccc(OC)c3)c2N)cc1 | 13µM | .
O=C(NNc1nc2ccc(Cl)cc2s1)c1cc(-c2cccs2)nc2ccccc12 | 7.94µM | .
O=C(CSc1nnc(-c2ccc(F)cc2)o1)c1ccc2c(c1)OCCO2 | 13µM | .
Cc1ccc(NC(=O)C(OC(=O)c2ccc(C=O)cc2)c2ccccc2)cc1Cl (stereo not drawn) | 25.1µM | .
CC1CCN(C(=O)c2ccc3c(c2)N(Cc2ccccc2)C(=O)c2ccccc2S3(=O)=O)CC1 | . | .
O=C(CSc1nc(-c2ccc(F)cc2)[nH]c1-c1ccccc1)NCC1CCCO1 (stereo not drawn) | . | .
COC(=O)N1CCC2(CC1)CN(C(=O)Nc1cccc(F)c1)C2 | . | .
Cc1ccc(-n2c(C)cc(/C=C3/C(=N)N4C(c5ccccc5)=CSC4=NC3=O)c2C)cc1 | 6.3µM | .
CCNc1ncc2ncc(=O)n(Cc3ccc(F)cc3)c2n1 | . | ?
Cc1ccc2nc(-c3ccc(NS(=O)(=O)c4ccccc4)cc3)sc2c1 | . | .
CN(C)S(=O)(=O)c1cccc(NC(=S)NN=C(Cc2ccccc2)Cc2ccccc2)c1 | 32µM | .
CCc1cc2c(=O)nc3n(c2s1)Cc1ccccc1/C3=C(/O)c1ccc(F)cc1 | ? | .
SMILES | Cruzain inh noDet | Cruzain Triton
CCc1ccccc1Nc1nc2cc(Cl)c(Cl)cc2nc1-n1nc(C)cc1C | . | .
CCOC(=O)/C(C#N)=C/c1ccc(-c2ccc(C)cc2)o1 | . | .
NC(=S)NCCCC(N)C(=O)O (stereo not drawn) | . | .
COc1ccccc1C(=O)NC(=S)/C=C1/N(C)c2ccccc2C1(C)C | 25.1µM | 14.1µM
O=C(CNC(=O)c1ccco1)OCC(=O)c1cccc2ccccc12 | . | .
CCC/C=C(\CCC)C(NC(=O)c1ccco1)c1ccc(C(=O)OC)cc1 (stereo not drawn) | . | .
CC1=C(C(=O)Nc2cccnc2)C(c2ccccc2)n2nc(-c3ccc(O)cc3)nc2N1 (stereo not drawn) | . | .
Cc1cc(C(=O)CSc2nnc(-c3ccc(F)cc3)o2)c(C)n1CC1COc2ccccc2O1 (stereo not drawn) | 16µM | .
O=C(CSc1nc2c(oc3ccccc32)c(=O)n1Cc1ccco1)Nc1ccccc1Cl | . | .
Cc1ccc(-n2cccc2/C=C2/NC(=O)N(CC(=O)Nc3cccc(C)c3)C2=O)cc1 | 5µM | .
CCOC(=O)c1c(NC(=O)C2=C(C)NC(=S)NC2c2ccc(F)cc2)sc(C)c1C (stereo not drawn) | 16µM | .
COC(=O)c1ccc(NC(=O)CC2C(=O)N(c3ccc(C)cc3)C(=O)N2Cc2ccc(OC)cc2)cc1 (stereo not drawn) | ? | .
COCC(=O)Nc1nnc(-c2cccs2)s1 | . | .
O=C(Nc1ccc(N2CCCC2)cc1)c1ccccc1F | 20µM | .
CCCCn1c(=O)[nH]c(=O)c2c1nc(CN1C(=O)c3ccccc3S1(=O)=O)n2CCC | 25µM | .
Cc1cccc(C)c1Nc1sc(C(=O)c2ccccc2)c(N)c1S(=O)(=O)c1ccccc1 | 16µM | .
COC(=O)c1c(NC(=O)c2c(-c3ccccc3Cl)noc2C)sc2c1CCC2 | 13µM | .
CCc1nonc1NC(=O)c1oc2cc(C)c(C)cc2c1C | . | .
CC1CCc2c(sc(NC(=O)COc3ccccc3C(C)(C)C)c2C#N)C1 (stereo not drawn) | . | .
Cc1ccsc1C(=O)OCC(=O)Nc1ccc(Cl)cc1C(F)(F)F | . | .
O/N=C/c1c[nH]c2ccccc12 | . | .
O=C1CS(=O)(=O)C2(C(=O)N(Cc3ccccc3Cl)c3ccccc32)N1c1ccc(F)cc1 (stereo not drawn) | 2.5µM | .
